Results taken from PubChem BioAssay AID720648 (The Scripps Research Institute Molecular Screening Center, 2013).
Screen size: about 370,000 compounds; about 3,100 (0.84%) were called active.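 Rule for the calls: active = inhibition above the mean of compounds lying between control limits plus 3 SD, set per campaign (cut at about 8.5% in these data); inactive = the rest.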 The list comes from a sample in which actives are over-represented; it also holds similar structures and randomly drawn compounds.

Target: Disintegrin and metalloproteinase domain-containing protein 17 (Homo sapiens) (UniProt P78536)
Assay: ADAM17 inhibitors, primary screen, biochemical, QFRET (AID 720648);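 note: 0% = DMSO-only wells as the low control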
Details: recombinant ADAM17, EDANS/DABCYL FRET peptide cleavage; at 6.95 µM; stronger effect = higher value

Chain of Disintegrin and metalloproteinase domain-containing protein 17 (Homo sapiens) (P78536 215-824 limits assumed): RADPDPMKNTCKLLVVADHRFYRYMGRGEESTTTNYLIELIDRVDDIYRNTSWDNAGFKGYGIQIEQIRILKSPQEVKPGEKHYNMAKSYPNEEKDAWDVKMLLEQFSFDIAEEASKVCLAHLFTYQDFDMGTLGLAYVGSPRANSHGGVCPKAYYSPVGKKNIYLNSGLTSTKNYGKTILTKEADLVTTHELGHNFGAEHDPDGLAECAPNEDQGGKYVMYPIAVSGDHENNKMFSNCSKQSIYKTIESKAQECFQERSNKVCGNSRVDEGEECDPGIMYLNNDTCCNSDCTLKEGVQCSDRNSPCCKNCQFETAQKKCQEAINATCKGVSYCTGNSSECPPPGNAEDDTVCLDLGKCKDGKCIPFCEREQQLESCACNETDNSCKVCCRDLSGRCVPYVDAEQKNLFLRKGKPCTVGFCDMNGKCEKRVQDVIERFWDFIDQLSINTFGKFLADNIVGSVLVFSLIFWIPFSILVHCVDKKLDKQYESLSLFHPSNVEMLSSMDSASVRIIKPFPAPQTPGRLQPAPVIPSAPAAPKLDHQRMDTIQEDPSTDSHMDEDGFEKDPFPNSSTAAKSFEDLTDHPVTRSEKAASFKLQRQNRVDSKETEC

Structure (SMILES) | inhibition
O=C1CSC(c2ccc(Cl)cc2)N1 (configuration not stated) | -1% (inactive)
COc1ccc(Cn2ccc3ccc(-c4ccc5ccn(Cc6ccccc6C)c5c4)cc32)cc1 | -14.6% (inactive)
CCCCCN1CCCCC(NC(=O)C(C)CCC)C1=O (configuration not stated) | -3.79% (inactive)
CCC[C@H]1C(=O)CC[C@@]23CCCN2C(=O)CCC[C@@H]13 | -0.61% (inactive)
O=C1Nc2ccccc2OC1CC(=O)N1CCCCCCC1 (configuration not stated) | -1.23% (inactive)
COc1cc(NC(=O)c2cc(-c3ccc(F)cc3OC(C)C)n[nH]2)cc(OC)c1OC | 3.11% (inactive)
Cn1nc(C(F)(F)F)c(C(=O)Nc2cccc(C(F)(F)F)c2)c1SCc1ccc(Cl)cc1 | 19.8% (active)
O=C(CSc1nc2[nH]c(=O)[nH]c(=O)c2s1)Nc1cccc(F)c1 | -3.92% (inactive)
CC1C(=O)N(Cc2cn(Cc3ccco3)nn2)CCS(=O)(=O)N1Cc1ccc(-c2cccc(CO)c2)cc1 (configuration not stated) | 0.84% (inactive)
O=C(CNS(=O)(=O)c1ccccc1F)N1CCN(c2ccccn2)CC1 | -2.81% (inactive)
O=C(CSc1nnc(Nc2ccccc2F)s1)NC1CCCC1 | -2.83% (inactive)
COCCNC(=O)c1ccc(-n2c(SCc3cccnc3)nc3ccccc3c2=O)cc1 | -0.26% (inactive)
COc1ccc(CC(=O)c2ccc(O)cc2O)cc1OC | 9.65% (active)
Cc1nnc(SCC(=O)Nn2cnnc2)s1 | 8.83% (active)
C=CCC[C@@H](Cc1ccc(F)cc1)C(=O)OC[C@@H](C)NC(=O)[C@H](CC=C)CC(=O)N(CCO)Cc1ccccc1 | 0.31% (inactive)
CC(C)(C)OC(=O)NCCc1ccccc1/C=C/S(=O)(=O)NCc1ccc(F)cc1 | 1.57% (inactive)
COc1ccc([N+](=O)[O-])cc1NCC(=O)c1ccc(C)cc1 | 0.13% (inactive)
COC(=O)[C@]12C[C@H](CC(=O)NCc3ccccc3)C(=O)N(Cc3ccccc3)C1=C[C@H](COCc1ccccc1)O[C@@H]2C | 1.65% (inactive)
COC(=O)c1ccccc1Sc1c(/C=N/OCc2ccc(Cl)cc2)c(C(F)(F)F)nn1C | -4.94% (inactive)
O=C(NC1CCC1)c1ccc(C#Cc2cccc(F)c2)c[n+]1[O-] | -5.18% (inactive)
Cc1ccc(/C=N/NC(=O)CSc2nc3ccccc3o2)cc1 | 10.3% (active)
COc1ccccc1N(C(=O)Cn1nnc2ccccc21)C(C(=O)NCc1ccco1)c1ccc(C)o1 (configuration not stated) | -3.12% (inactive)
C=CC[C@H](CC(=O)N(CCO)Cc1ccccc1)C(=O)N[C@@H](COC(=O)[C@@H](CC=C)Cc1ccc(F)cc1)Cc1ccccc1 | 13.2% (active)

Structure (SMILES) | inhibition
C/C(Cl)=C\Cn1c(Nc2cccc(C)c2)nc2c1c(=O)n(C)c(=O)n2C | 1.3% (inactive)
C=CCN1C(=O)[C@@H](CC(=O)NCCCOCCCC)[C@]2(C(=O)OCC)CCCCC/C=C/12 | -0.06% (inactive)
COc1ccc(S(=O)(=O)Nc2ccc(O)c(Sc3nc4ccccc4s3)c2)cc1 | 9.23% (active)
Cn1nc(C(F)(F)F)c2cc(NC(=O)OCC(C)(C)C)sc21 | 8.91% (active)
COc1ccc(CCNc2cc(N3CCN(C(=O)c4ccccc4OC)CC3)ccc2[N+](=O)[O-])cc1OC | -5.46% (inactive)
COc1ccccc1C(=O)NCC(=O)NCCSc1ccc(Br)cc1 | 2.38% (inactive)
COc1cccc(NC(=O)C2c3cc(OC)c(OC)cc3C(=O)N(C)C2c2cccnc2)c1 (configuration not stated) | 1.58% (inactive)
CCCCn1nnnc1C(c1cccc(OC)c1OC)N1CCN(C/C=C/c2ccccc2)CC1 (configuration not stated) | 3.3% (inactive)
Cc1ccc(-n2c(Cc3cccs3)nnc2SCC(=O)OC(C)C)cc1 | -0.84% (inactive)
O=C(NN1C(=O)C2C3C=CC(C4CC34)C2C1=O)c1ccc(Cl)cc1 (configuration not stated) | -30.5% (inactive)
CCCCNC(=O)C[C@H]1C(=O)N(Cc2ccc(OC)cc2)C2=CCCC[C@@]21C(=O)OCC | -4.97% (inactive)
CC(=O)Nc1ccc(S(=O)(=O)Oc2ccc(Br)cc2C(=S)N2CCOCC2)cc1 | 9.15% (active)
CC(CCN1CCC(C(O)(c2ccccc2)c2ccccc2)CC1)Oc1ccc(Cl)cc1 (configuration not stated) | 4.85% (inactive)
COc1ccc(N2CCN(CCNS(=O)(=O)c3ccc(C(C)(C)C)cc3)CC2)cc1 | 1.38% (inactive)
C=CC[C@@H](Cc1ccc(F)cc1)C(=O)OC[C@H]1CCCN1C(=O)[C@H](CC=C)CC(=O)N(CCO)Cc1ccccc1 | 1.4% (inactive)
COc1ccc(C2(CNC(=O)Cc3ccc(OC)c(OC)c3)CCCC2)cc1 | 0.4% (inactive)
COC(=O)c1c(C)[nH]c(C(=O)NCCc2ccc(S(N)(=O)=O)cc2)c1C | -14.5% (inactive)
O=C1/C(=C\c2ccsc2)NC(=S)N1c1ccccc1 | 9.7% (active)
Cc1ccccc1OS(=O)(=O)c1cccc([N+](=O)[O-])c1 | 3.53% (inactive)
CC(=O)N1CCc2cc(S(=O)(=O)NCCC(=O)N3CCCC3)ccc21 | -3.27% (inactive)
O=C(COC(=O)c1ccc(NS(=O)(=O)c2cccs2)cc1O)Nc1ccc(F)cc1 | 8.44% (inactive)
C=CC[C@@H](CC(=O)N[C@H](CO)Cc1ccccc1)C(=O)N[C@@H](COC(=O)[C@@H](CC=C)Cc1ccc(F)cc1)Cc1c[nH]c2ccccc12 | -0.68% (inactive)
Cc1ccc(CN2CCCCC(NC(=O)C3CCCCC3)C2=O)cc1 (configuration not stated) | 1.84% (inactive)

Structure (SMILES) | inhibition
CC(C)CNS(=O)(=O)CC1NCCc2ccccc21 (configuration not stated) | -3.23% (inactive)
O=C(CSc1nnc(-c2cccc(Cl)c2)n1Cc1ccco1)Nc1ccc(OCc2ccccc2)cc1 | 4% (inactive)
C[C@]12c3[nH]c4ccc(Cl)cc4c3CCN1C(=O)[C@@H](CC(=O)NCCCn1ccnc1)C[C@@H]2C(=O)N1CCOCC1 | 4.49% (inactive)
O=C(OC12CCCN(C1)/C(=C/c1cccnc1)C2)C1CCCC1 (configuration not stated) | 1.56% (inactive)
CCN(C(=O)[C@@H](C1CC1)[C@@H](O)c1ccc2ccccc2c1)c1ccccc1 | -1.62% (inactive)
Cc1cc(C)cc(NS(=O)(=O)c2ccc(Oc3ncc(C(F)(F)F)cc3Cl)cc2)c1 | 10.8% (active)
CCCCC(=O)N[C@@H]1CC[C@@]23CCCN2C(=O)CCC[C@H]3[C@H]1C | -6.42% (inactive)
CC1C(=O)N(Cc2cn(CC3CCCCC3)nn2)CCS(=O)(=O)N1Cc1ccc(-c2cccc(N(C)C)c2)cc1 (configuration not stated) | -2.56% (inactive)
COc1ccc(NS(=O)(=O)c2ccc(O)c(C(=O)OCC(=O)NC3CCCCC3)c2)cc1 | -2.64% (inactive)
Nn1c(SCC(=O)Nc2ccc(S(N)(=O)=O)cc2)nnc1-c1n[nH]c2c1CCC2 | -1.11% (inactive)
O=C(NCC1COc2ccccc2O1)c1ccc(NC(=O)c2cc(F)ccc2F)cc1 (configuration not stated) | 2.47% (inactive)
Cn1nc(C(F)(F)F)c(-c2ccc(F)cc2)c1NC(=O)CSCC(=O)O | -2.02% (inactive)
O=C(COC(=O)c1ccccn1)NNC(=O)c1ccc(Br)cc1 | 0.32% (inactive)
c1csc(-c2nnc(SCc3nc4ccccc4[nH]3)o2)c1 | -10.2% (inactive)
N#CCC[C@H]1CC[C@]2(CCCN(Cc3ccc(Cl)cc3)C2)O1 | -4.85% (inactive)
O=C1[C@H]2[C@@H](c3ccc(F)cc3)N3C(=O)N(c4ccc(C(F)(F)F)cc4)C(=O)[C@@]3(Cc3ccccc3)[C@H]2C(=O)N1C1CCCCC1 | 1.1% (inactive)
Fc1ccc2nc(COCc3nc4ccc(F)cc4[nH]3)[nH]c2c1 | -1.4% (inactive)
C(=C\c1ccccc1)/CSc1nnc(-c2cccnc2)n1Cc1ccco1 | -2.99% (inactive)
COc1ccccc1C(=O)NC1CCCCN(C(C)C)C1=O (configuration not stated) | -7.08% (inactive)
CC1(C(=O)NCc2ccc3c(c2)OCO3)CCN1CCc1ccccc1 (configuration not stated) | 4.37% (inactive)
CCn1c(Cc2cccs2)nnc1SCC(=O)c1ccc(C)cc1 | 9.16% (active)
C[C@@H]1CN([C@@H](C)CO)C(=O)c2cccc(NC(=O)Nc3cccc4ccccc34)c2O[C@H]1CN(C)S(=O)(=O)c1ccccc1F | -10.5% (inactive)
CCOC(=O)[C@]12CCCC=C1N(Cc1ccc(OC)cc1)C(=O)[C@@H]2CC(=O)N1CCOCC1 | -0.05% (inactive)

Structure (SMILES) | inhibition
COc1ccc(-n2c(COc3ccc(C)cc3)nnc2SCC(=O)Nc2ccc(Oc3ccccc3)cc2)cc1 | -2.03% (inactive)
COC(=O)[C@]12C[C@H](CC(=O)NCCCN3CCCC3=O)C(=O)N(CCc3ccc(OC)c(OC)c3)C1=C[C@H](COCc1ccccc1)O[C@@H]2C | -6.14% (inactive)
CN(C)c1ccc(NC(=O)NC2CCCCN(Cc3ccc(Cl)cc3)C2=O)cc1 (configuration not stated) | 8.69% (active)
C[C@H](C(=O)N(C)c1ccccc1)[C@@H](O)c1ccc2ccccc2c1 | -5.59% (inactive)
O=C(CCS(=O)(=O)c1ccccc1)Nc1ccc(Cl)c(Cl)c1 | 5.76% (inactive)
COc1ccc(-n2c(SCC(=O)Nc3ccc4cn[nH]c4c3)nnc2-c2cccnc2)cc1 | 2.47% (inactive)
CC(C)N(C(=O)[C@H]1C[C@H](CC(=O)NC(C)(C)C)C(=O)N2CCc3c([nH]c4ccc(Cl)cc34)[C@]12C)C(C)C | 8.65% (active)
COc1ccc(S(=O)(=O)N2CCN(C(C)C(=O)Nc3ccc(C(C)C)cc3)CC2)cc1 (configuration not stated) | 12.4% (active)
CS(=O)(=O)Nc1cccc(C2=NN(S(=O)(=O)c3ccccc3)C(c3cccs3)C2)c1 (configuration not stated) | 8.71% (active)
COc1ccc(-c2cnc3c(c2)C(=O)N([C@H](C)CO)C[C@@H](C)[C@H](CN(C)Cc2ccccc2)O3)cc1 | 2.22% (inactive)
COCCCNC(=O)C[C@H]1C[C@@]2(C(=O)OC)C(=C[C@H](C(C)(C)C)O[C@@H]2C)N(Cc2ccc(Cl)cc2Cl)C1=O | 3.29% (inactive)
CN1C(=O)C(CC(=O)Nc2ccccc2)S/C1=N/c1nccs1 (configuration not stated) | -3.53% (inactive)
COc1ccc(-c2ccc(CN3C(CC(C)C)C(=O)N(Cc4cn(CC5CCCCC5)nn4)CCS3(=O)=O)cc2)cc1 (configuration not stated) | 9.87% (active)
CC(C)(C)NC(=O)C(c1cccnc1)N(C(=O)c1cnco1)c1ccc(C(C)(C)C)cc1 (configuration not stated) | -6.7% (inactive)
COc1ccc(-c2cc(-c3nnc(SCC(=O)Nc4cccc5ccccc45)n3N)[nH]n2)cc1 | -3.93% (inactive)
C[C@H]1CN(c2ccc(Br)cc2)C(=O)[C@@H]1CC(=O)Nc1ccc(Br)cc1 | -0.38% (inactive)
Cc1ccc(Cn2cc(COC(=O)N(C)Cc3ccccc3)nn2)cc1 | -1.03% (inactive)
CCN1C(=O)C(CC(=O)Nc2cc(C)ccc2C)SC1=Nc1ccc(S(N)(=O)=O)cc1 (configuration not stated) | 9.07% (active)
Cc1ccc(NC(=O)c2cc(C)nn2-c2ccccc2)c(C)c1 | 3.11% (inactive)
CCOC(=O)[C@]12CCCC=C1N(Cc1ccc(OC)cc1)C(=O)[C@@H]2CC(=O)NCc1cccs1 | -2.4% (inactive)
O=C(CSc1nnc(SCc2ccc(Cl)cc2)s1)N/N=C/c1ccccc1Cl | 0.99% (inactive)
CCOC(=O)c1cccc(NC(=O)CN(C)S(=O)(=O)c2ccc(-c3cocn3)s2)c1 | 9.31% (active)
O=C(NC1CCCCN(Cc2ccc(Cl)cc2)C1=O)c1ccc(Br)cc1 (configuration not stated) | 5.04% (inactive)
